What is called AC50 is the concentration at which the activity in the assay is half-maximal.

Experimental findings from PubChem BioAssay (EPA / NIEHS) are described below.

Molecules are shown by their SMILES. “And” between values parts separate entries of the source, which are not always exact repeats. Equal entries are not always repeated. More than one record can exist for a structure, and the calls need not agree. The source made the active and inactive calls. How the source made its calls: active means hit-call score of the fitted dose curve at least 0.9, where 1 is the maximum; inactive means score below 0.9.

Read-out in this experiment: CD38, CD38 (gene 952)
Briefly: BSK_SAg_CD38: BioMAP Diversity Plus: SAg Assay for CD38 Biomarker Activity (AID 2283087). The note with it: primary human HUVEC with PBMC; actives raise or lower the signal. An outline of the steps:
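Human HUVEC plus PBMC co-culture stimulated with superantigen; CD38 measured by ELISA 24 h after chemical dosing. Fluorescence read-out, bidirectional fit against DMSO; cytotoxicity tracked in parallel by SRB and Alamar Blue.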
For `O=c1c2ccccc2oc2ccccc12`, the outcome was inactive.

As to `O=Nc1ccc(O)cc1`, the result was inactive.

Consider `N#[N+]c1ccc2c(S(=O)(=O)[O-])cccc2c1O`, for which the outcome was inactive.

For the compound `C#CC1(O)CC[C@H]2[C@@H]3CCC4=CCCC[C@@H]4[C@H]3CC[C@@]21C` (stereo partly specified), the AC50 is 35.1 µM (active).

As to `O=C(Cl)c1cc(C(=O)Cl)cc(C(=O)Cl)c1`, the concentration at half-maximal activity (AC50) is 28.9 µM (active).

Regarding `CC(C)C(=O)C(C)C`, the result was inactive.

Turning to `C=CC(=O)OCC(Br)CBr` (stereo unspecified), the half-maximal activity concentration (AC50) is 15.3 µM (active).

Regarding `CCOC(=O)c1ccccc1C(=C1C=C(Br)C(=O)C(Br)=C1)c1cc(Br)c(O)c(Br)c1`, the AC50 is 20.4 µM (active) and 18.8 µM (active).

For the compound `c1ccc2c(c1)ccc1ncccc12`, the AC50 was 29.7 µM (active).

In the case of `CCCCC(CC)COC(=O)c1ccccc1O` (stereo unspecified), the outcome was inactive.

On to `CCCCCCCCCCCCCCCC[N+](C)(C)CC`, for which the AC50 is 9.51 µM (active).

As to `COc1ccc2nc(N)sc2c1`, the outcome was inactive.

In the case of `CC(C)(c1cc(Br)c(OCCO)c(Br)c1)c1cc(Br)c(OCCO)c(Br)c1`, the AC50 is 5.1 µM (active).

Turning to `CCCCC/C=C\C/C=C\CCCCCCCC(=O)OC`, the AC50 is 28.4 µM (active).

For the compound `Nc1ccc(N)c(Cl)c1`, the AC50 was 15.9 µM (active).

In the case of `CC1OC1C1CCC2(C)OC2C1` (stereo unspecified), the result was inactive.

On to `C=C[Si](OC(C)=O)(OC(C)=O)OC(C)=O`, for which the outcome was inactive.

With `S=C(NC1CCCCC1)NC1CCCCC1`, the outcome was inactive.

Regarding `C/C=C\C/C=C/CCCCCCCCOC(C)=O`, the AC50 is 32.1 µM (active).

Turning to `CCCCC(CC)COCC1CO1` (stereo unspecified), the outcome was inactive.

As to `CCO[Si](CCCN=C=O)(OCC)OCC`, the result was inactive.

With `CO[Si](OC)(OC)c1ccccc1`, the result was inactive.

Consider `CCCCNc1ccc(NCCCC)c2c1C(=O)c1ccccc1C2=O`, for which the outcome was inactive.

For `CCO[Si](C)(OCC)OCC`, the result was inactive.

As to `O=C1CCCN1CCO`, the outcome was inactive.

With `CN1C(=O)N(C)C(O)C1O` (stereo unspecified), the outcome was inactive.

Take `C=CCOc1c(Br)cc(Br)cc1Br`: the outcome was inactive.

With `CCCCCCCCc1ccc(Nc2ccc(CCCCCCCC)cc2)cc1`, the result was inactive.

For `O=C(c1ccc(O)cc1)c1ccc(O)cc1O`, the concentration at half-maximal activity (AC50) was 20 µM (active) and the outcome was inactive.

As for `CCOc1nc(F)cc2nc(S(=O)(=O)Nc3c(Cl)cccc3C(=O)OC)nn12`, the outcome was inactive.

Take `C=CC=CC=CCCCCC`: the result was inactive.

With `c1ccc(-c2ccccn2)nc1`, the outcome was inactive.

Regarding `C=CCOCC(O)CCl` (stereo unspecified), the result was inactive.

Turning to `c1ccc2c(c1)ccc1cc3c(ccc4ccccc43)cc12`, the outcome was inactive.

For `O=C(Nc1ccccc1SSc1ccccc1NC(=O)c1ccccc1)c1ccccc1`, the AC50 was 5.21 µM (active).
